PubChem BioAssay AID720513 (Broad Institute, 2013)
About 480 (23%) of roughly 2,100 compounds were called active. Inconclusive results (about 5%) are left out.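 Rule for the calls: active = fitted curve reaches 40% activation at or below the top valid concentration, in every replicate test; inconclusive = replicate tests disagree on the call; inactive = the rest, including activity in the opposite direction.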 Only a sample is shown. Results with a measured potency or affinity are listed apart.

Experiment: activators raising PGC1a acetylation in cells, dose response, cell-based, cherry-picked samples, set 6 (AID 720513);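 note: cells made to overexpress flag tagged PGC1a plus GCN5 acetyltransferase by viral infection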
Details: U2OS PGC1a acetylation AlphaLISA, overnight, 0 = neutral, -100 = inhibitor control; series mostly up to 19.5 µM; activation (acetylation increase): at the top concentration

Question: Which “activation (acetylation increase)” value does the source give for `CC(=O)c1cccc(-n2nnnc2SCC(=O)NNC(=O)C(C)C)c1` here?
Answer: 27.3% (inactive)

Question: Which “activation (acetylation increase)” value does the source give for `C[C@H](CO)N1C[C@H](C)[C@H](CN(C)S(=O)(=O)c2ccc(F)cc2)Oc2ncc(-c3cccc(C(=O)N(C)C)c3)cc2C1=O` here?
Answer: 5.12% (inactive)

Question: For `Cc1nonc1NC(=O)CSc1nc(C2CCCCC2)nc2ccccc12`, which “activation (acetylation increase)” value is on record?
Answer: -21.9% (inactive)

Question: Which “activation (acetylation increase)” value does the source give for `CC(C)(CO)CNc1ccn2nccc2n1` here?
Answer: 9.81% (inactive)

Question: Which “activation (acetylation increase)” value does the source give for `Cc1cccc(C)c1NC(=O)CS(=O)CC(=O)Nc1ccc(F)cc1F` (stereo not drawn) here?
Answer: -14.8% (inactive)

Question: With `O=C(CSC1=NS(=O)(=O)c2ccccc2N1)Nc1ccc(F)cc1` as the compound, how does the “activation (acetylation increase)” value read?
Answer: -19.9% (inactive)

Question: Which “activation (acetylation increase)” value does the source give for `O=C1C=CCCN1C(=O)/C=C/c1cccc(Br)c1` here?
Answer: -88.3% (inactive)

Question: Which “activation (acetylation increase)” value does the source give for `Cn1nnnc1Sc1ncnc2scc(-c3ccc(C#N)cc3)c12` here?
Answer: -92.1% (inactive)

Question: For `O=C(c1cccs1)N(Cc1ccccn1)Cc1ccco1`, which “activation (acetylation increase)” value is on record?
Answer: 36.3% (inactive)

Question: For `COc1ccc2cc(CN(Cc3ccco3)C(c3nnnn3C3CCCCC3)C(C)C)c(=O)[nH]c2c1` (stereo not drawn), which “activation (acetylation increase)” value is on record?
Answer: 8.69% (inactive)

Question: With `COCCN(C(=O)COC(=O)Cc1cccc(OC)c1)c1c(N)n(Cc2ccccc2)c(=O)[nH]c1=O` as the compound, how does the “activation (acetylation increase)” value read?
Answer: -0.707% (inactive)

Question: For `O=C1CCCc2ccccc2N1Cc1ccc(Cl)cc1Cl`, which “activation (acetylation increase)” value is on record?
Answer: 33.4% (inactive)

Question: For `CCOC(=O)CSc1nnc(-c2ccc(OC)cc2)n1CC`, which “activation (acetylation increase)” value is on record?
Answer: 37.5% (inactive)

Question: For `CCN(C(=O)CSc1nnc(-c2cccs2)n1N)c1c(N)n(Cc2ccccc2)c(=O)[nH]c1=O`, which “activation (acetylation increase)” value is on record?
Answer: -1.94% (inactive)

Question: Which “activation (acetylation increase)” value does the source give for `CC1(C)CC2(CCO1)OC(=O)CC2C(=O)Nc1cccc2ccccc12` (stereo not drawn) here?
Answer: 2.06% (inactive)

Question: With `CO[C@H]1CN(C)C(=O)c2cc(NC(=O)c3ccccc3F)ccc2OC[C@@H](C)N(C(C)=O)C[C@@H]1C` as the compound, how does the “activation (acetylation increase)” value read?
Answer: -15.3% (inactive)

Question: Which “activation (acetylation increase)” value does the source give for `COc1ccc(C(=O)Nc2ccc3c4c(cccc24)CC3)cc1` here?
Answer: 3.87% (inactive)

Question: With `CCN(CC)c1ccc(NC(=O)c2ccc(NC(=O)C3CCCO3)cc2)c(C)c1` (stereo not drawn) as the compound, how does the “activation (acetylation increase)” value read?
Answer: 23.6% (inactive)

Question: With `CC(C)CNC(=O)c1coc(=O)c(Br)c1` as the compound, how does the “activation (acetylation increase)” value read?
Answer: 8.17% (inactive)

Question: For `O=C(NCCN1CCOCC1)c1ccc(=O)oc1`, which “activation (acetylation increase)” value is on record?
Answer: 6.38% (inactive)

Question: For `O=C(OCCCN1CCCCC1)c1ccc(O)cc1`, which “activation (acetylation increase)” value is on record?
Answer: 31.7% (inactive)

Question: For `Cc1ccc(S(=O)(=O)N(C)c2ccc(OC(C)C(=O)N3CCCC3)cc2)cc1C` (stereo not drawn), which “activation (acetylation increase)” value is on record?
Answer: 27.2% (inactive)

Question: Which “activation (acetylation increase)” value does the source give for `OC[C@@H]1[C@@H](c2ccc(C#CC3CCCC3)cc2)[C@H]2CN(CCC(F)(F)F)CCCCN12` here?
Answer: -96.8% (inactive)

Question: With `C[C@@H]1CN([C@H](C)CO)C(=O)CCCn2cc(nn2)CO[C@@H]1CN(C)C(=O)Nc1cccc2ccccc12` as the compound, how does the “activation (acetylation increase)” value read?
Answer: 17.8% [at 21 µM] (inactive)

Question: Which “activation (acetylation increase)” value does the source give for `C[C@@H]1CN([C@@H](C)CO)C(=O)c2ccccc2-c2ccccc2CO[C@@H]1CN(C)C(=O)Nc1cccc(Cl)c1Cl` here?
Answer: 9.37% (inactive)

Question: For `C[C@H]1CN([C@@H](C)CO)C(=O)c2cccc(NC(=O)Nc3ccc(C(F)(F)F)cc3)c2O[C@H]1CN(C)C(=O)Nc1cccc2ccccc12`, which “activation (acetylation increase)” value is on record?
Answer: -76.5% (inactive)

Question: With `Cc1cc2c(c(/C=C/C(=O)c3ccccc3)c1)OC1(C=C2)Oc2ccccc2C(=O)N1C` (stereo not drawn) as the compound, how does the “activation (acetylation increase)” value read?
Answer: -61.7% (inactive)

Question: For `N#Cc1c(N)c(C(=O)c2ccccc2)n2ccccc12`, which “activation (acetylation increase)” value is on record?
Answer: -23.1% (inactive)

Question: Which “activation (acetylation increase)” value does the source give for `CC1(C)CC(=O)C=C(NCc2ccco2)C1` here?
Answer: 23.6% (inactive)

Question: For `CSc1n[nH]c(NCc2ccccc2)n1`, which “activation (acetylation increase)” value is on record?
Answer: 32.7% (inactive)

Question: Which “activation (acetylation increase)” value does the source give for `COC1(C)CN(Cc2ccccc2Br)[C@H](/C=C/c2ccccc2)[C@H](Cc2ccccc2)O1` (stereo partly drawn) here?
Answer: 8.05% (inactive)

Question: Which “activation (acetylation increase)” value does the source give for `CCn1nccc1C(=O)Nc1ccccc1OC` here?
Answer: 15.2% [at 10 µM] (inactive)

Question: For `CCOc1ccccc1NC(=O)c1ccc2ccccc2c1`, which “activation (acetylation increase)” value is on record?
Answer: 29.4% (inactive)

Question: With `C[C@@H]1CN([C@H](C)CO)C(=O)c2cc(C3=CCCCC3)cnc2O[C@@H]1CN(C)Cc1ccccc1` as the compound, how does the “activation (acetylation increase)” value read?
Answer: -36.1% (inactive)

Question: Which “activation (acetylation increase)” value does the source give for `COc1ccc(C(CC(=O)Nc2ccccn2)N2Cc3ccccc3C2=O)cc1` (stereo not drawn) here?
Answer: 22.9% (inactive)

Question: For `c1ccc(-c2cc(-c3ccccc3)n3ncnc3n2)cc1`, which “activation (acetylation increase)” value is on record?
Answer: 9.55% (inactive)

Question: Which “activation (acetylation increase)” value does the source give for `CC(C)NC(=O)Nc1ccc2c(c1)C(=O)N([C@@H](C)CO)C[C@H](C)[C@@H](CN(C)C(=O)CCC(F)(F)F)OCCCC[C@@H](C)O2` here?
Answer: 10.8% (inactive)

Question: Which “activation (acetylation increase)” value does the source give for `C[C@H]1CN([C@@H](C)CO)S(=O)(=O)c2ccc(C#Cc3cccnc3)cc2O[C@@H]1CN(C)CC1CCOCC1` here?
Answer: 32.6% (inactive)

Question: With `COc1cc(NC(=O)NCc2ccco2)ccc1-c1ccc(NC(=O)NCc2ccco2)cc1OC` as the compound, how does the “activation (acetylation increase)” value read?
Answer: -67.9% (inactive)

Question: With `Cc1noc(C)c1NC(=O)N[C@H]1C=C[C@H](CC(=O)NCc2ccc(Cl)c(Cl)c2)O[C@H]1CO` as the compound, how does the “activation (acetylation increase)” value read?
Answer: -0.434% (inactive)

Question: Which “activation (acetylation increase)” value does the source give for `CN1C(=O)c2ccccc2C(C(=O)O)C1c1cccc([N+](=O)[O-])c1` (stereo not drawn) here?
Answer: 2.58% (inactive)

Question: Which “activation (acetylation increase)” value does the source give for `CCOC(=O)C1(Cc2cccc(F)c2)CCN(Cc2ccc(COC)o2)CC1` here?
Answer: 22.6% (inactive)

Question: With `CCOC(=O)C1(Cc2cccc(F)c2)CCN(Cc2c(C)nn(CC)c2C)CC1` as the compound, how does the “activation (acetylation increase)” value read?
Answer: -4.38% (inactive)

Question: Which “activation (acetylation increase)” value does the source give for `C[C@@H]1CN([C@@H](C)CO)C(=O)Cc2cc(NC(=O)CCC(F)(F)F)ccc2O[C@H]1CN(C)S(C)(=O)=O` here?
Answer: 11.5% (inactive)

Question: Which “activation (acetylation increase)” value does the source give for `Cn1nnnc1Sc1ncnc2scc(-c3ccc[nH]3)c12` here?
Answer: -86.7% (inactive)

Question: Which “activation (acetylation increase)” value does the source give for `Oc1ccc2ccccc2c1CN1CCCCC1` here?
Answer: 25.1% (inactive)

Question: With `Cn1c(CCN2CCCCC2)nc2cc(NS(=O)(=O)c3ccccc3)ccc21` as the compound, how does the “activation (acetylation increase)” value read?
Answer: 4.86% (inactive)

Question: Which “activation (acetylation increase)” value does the source give for `Cn1c(O)c(C(C#N)=C2N=c3ccccc3=N2)c2ccccc21` here?
Answer: 30% [at 10 µM] (inactive)

Question: For `O=C(C[C@H]1CC[C@@H]2[C@H](COC[C@@H](O)CN2S(=O)(=O)c2ccc(F)cc2)O1)NCCN1CCCCC1`, which “activation (acetylation increase)” value is on record?
Answer: 14.2% (inactive)

Question: With `O=c1oc(-c2ccccc2)cc(Cl)c1Cl` as the compound, how does the “activation (acetylation increase)” value read?
Answer: -106% (inactive)

Question: For `Cc1noc(C)c1C(=O)Nc1nc(-c2cc(F)ccc2F)cs1`, which “activation (acetylation increase)” value is on record?
Answer: 12.2% (inactive)

Question: For `CN(C)Cc1csc(NC(=O)Nc2ccccc2-c2ccccc2)n1`, which “activation (acetylation increase)” value is on record?
Answer: 33% (inactive)

Question: For `CC(C)NC(=O)NCC[C@@H]1CC[C@H](NS(=O)(=O)c2ccc(-c3ccccc3)cc2)[C@@H](CO)O1`, which “activation (acetylation increase)” value is on record?
Answer: 17% (inactive)

Question: Which “activation (acetylation increase)” value does the source give for `COc1ccccc1NC(=O)CCC(=O)Nc1ccccc1OC` here?
Answer: 10.1% (inactive)

Question: With `COC(=O)c1cc(Cl)c(NS(=O)(=O)c2ccccc2)cc1OC` as the compound, how does the “activation (acetylation increase)” value read?
Answer: -19.9% (inactive)

Question: Which “activation (acetylation increase)” value does the source give for `CCn1c(=O)c2c(cnn2C)c2ccccc21` here?
Answer: -24.2% (inactive)

Question: With `CCOc1ccc(Nc2ncnc3ccc([N+](=O)[O-])cc23)cc1` as the compound, how does the “activation (acetylation increase)” value read?
Answer: -15.2% (inactive)

Question: With `COc1ccc(-c2nc(C#N)c(NCc3ccco3)o2)cc1` as the compound, how does the “activation (acetylation increase)” value read?
Answer: 4.47% (inactive)

Question: With `CCCNC(=O)c1nnsc1S(=O)(=O)c1ccc(Cl)cc1` as the compound, how does the “activation (acetylation increase)” value read?
Answer: -89.4% (inactive)

Question: With `Cc1cc(C)c2c(=O)[nH]n(C3CCCCCC3)c2n1` as the compound, how does the “activation (acetylation increase)” value read?
Answer: 5.32% (inactive)

Question: With `O=C(C[C@H]1C[C@@H]2c3cc(NS(=O)(=O)c4ccc(F)cc4)ccc3O[C@@H]2[C@@H](CO)O1)N1CCc2ccccc2C1` as the compound, how does the “activation (acetylation increase)” value read?
Answer: -62.7% (inactive)

Question: For `O=C(C1CC1)N1C[C@@H]2N[C@H](C1)C2c1ccc(/C=C/c2ccccc2)cc1` (stereo partly drawn), which “activation (acetylation increase)” value is on record?
Answer: -16.1% (inactive)

Question: For `O=C(C(Br)=Cc1ccccc1)c1ccccc1`, which “activation (acetylation increase)” value is on record?
Answer: -73.6% (inactive)
